Pf Dd2 growth – inhibitors of Plasmodium falciparum Dd2 growth | P. falciparum Dd2 growth, SYBR Green, 72 h | Potency, µM (titrated, usually from 28.9 µM), for inactives: at the highest dose activity, negative = inhibition, hits mostly inhibitors | hit rate 4.3% among 120,000 | AID 1347417; active means well fitted inhibition curve with a large enough effect;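 further: plate controls were DMSO vehicle for no effect and reference drug for full effect; nearly all actives have a fitted effect of over 65% in size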
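Infected erythrocytes (Dd2, 0.3% parasitemia, 2.5% hematocrit final) are added to compound in RPMI-1640/Albumax II medium, grown 72 h at 37C in low oxygen, then lysed with saponin/Triton-X containing SYBR Green and read by fluorescence.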
The depositor's hits bear a star; i = inactive; [ ] = dose if it differs, or a comment. The sample as a whole holds a higher share of hits than the screen did. Potency means the concentration at half of the fitted maximal effect.

SMILES	Pf Dd2 growth
Cc1cc(C(=O)Nc2ccc([C@H]3OCC(=O)N(C)[C@@H]3CO)cc2)n(C)n1	-5%[44.1 µM]
COC[C@@H]1[C@H](C(=O)NCCC2=CCCCC2)CCC(=O)N1C	17%
COc1cccc(CCc2nc(-c3nnn4c3COC(c3ccc(Cl)cc3)C4)no2)c1 (stereo unspecified)	-24%
COCCOCc1nc(C2CCCN2S(=O)(=O)Cc2ccccc2F)no1 (stereo unspecified)	-4%
COc1ccc(S(=O)(=O)N2CCC3(CC2)CC(CC(=O)NC2CC2)CCO3)cc1 (stereo unspecified)	6.3µM*
Cc1noc(C)c1Cc1ccc(C(=O)N2CCCCCCNC(=O)CC2)o1	i
CCN(CC)CCCNC(=O)Cc1ccc(NC(=O)N2CCCCc3ccccc32)cc1	17%
Cc1nn(C)c(C)c1CCCN(C)C(=O)C1N(C(C)C)C(=O)C12CCCCC2 (stereo unspecified)	15%
CCOC(=O)C1CCCN(C(=O)Cn2ncc3c(C)n(Cc4ccc(Cl)cc4)c(C)c3c2=O)C1 (stereo unspecified)	-18%
CC1=C[C@@H](CC#N)[C@H](C(C)C)C[C@H]1CC(=O)N1CCC(C)CC1	-4%[44.1 µM]
CCOc1cccc(C(=O)Nc2ccc(NC(=O)c3ccc(Br)cc3)cc2)c1	i
O=C(O)c1ccc(-c2ncc3cnc(C4=CCOCC4)cn23)cc1	-18%[44.1 µM]
CCCN1C(=O)C(CC(=O)NC(C)CC)Sc2ncccc21 (stereo unspecified)	-10%
COc1cc2c(cc1OC)C(CNC(=O)c1cccs1)N(C(=O)Nc1ccccc1)CC2 (stereo unspecified)	8.9µM*
O=C(Nc1ccc(Cl)nc1)c1cnn2ncccc12	12%[44.1 µM]
Cc1cccc(C(=O)N2C(C(=O)NCc3ccccc3)COC23CCC(C)CC3)c1 (stereo unspecified)	i
COc1ccccc1CN1Cc2[nH]cnc2C[C@H]1c1nc(-c2cccc(C)c2)no1	13µM*
COCCOC1CCOC2(CCN(C(=O)c3cccc(F)c3)CC2)C1 (stereo unspecified)	20%
Cc1ncccc1C(=O)N1C[C@@H](COc2ccccc2)[C@H](C(N)=O)C1	5%
CCOC(=O)N1CCC(NC(=O)c2cnn(-c3ccc(F)cc3F)c2C2CCN(C(=O)OC(C)(C)C)CC2)CC1	3.5µM*
COc1ccc(C(=O)NCC(=O)N2CCCCCCNC(=O)CC2c2ccccc2)cc1F (stereo unspecified)	i
COc1ccccc1Nc1c2c(nc3ccc(NC(=O)c4cccc(F)c4)cc13)CCCC2	3.2µM*
CCOC(=O)c1ccccc1NC(=O)NC(C)c1c(-n2cccc2)sc(C)c1C (stereo unspecified)	11µM*
COc1ccc(CN2C[C@@H](F)[C@@H](OCc3nc4ccncc4[nH]3)C2)cn1	-15%[44.1 µM]
COc1ccc(F)c(CN2CCC(CCC(=O)N3CCN(c4ccccc4)CC3)CC2)c1	-30%
SMILES	Pf Dd2 growth
CCS(=O)(=O)NCc1nc(-c2ccc(C)cc2)c(-c2ccccn2)[nH]1	-24%
CCCN(CC1CCOC1)C(=O)Nc1cccc(Br)c1 (stereo unspecified)	35%[5.79 µM]
CCOC(=O)c1ccc(Nc2c(-c3ccc(O)c(OC)c3)nc3nc[nH]n23)cc1	33%[0.594 µM]
CSc1cccc(NC(=O)O[C@@H]2CC[C@]3(C)C(CC[C@@H](O)[C@H]3CC(=O)NCc3ccccc3)[C@]2(C)CO)c1 (stereo partly specified)	11µM*
CC(=O)Nc1ccc(NC(=O)CCNc2c(-c3ccc(F)cc3)nc3cnccn23)cc1	8%
CC(C)CN1C(=O)c2cccn2CC1C(=O)NC1CCN(Cc2ccccc2)CC1 (stereo unspecified)	-5%
COc1ccc(CN2CC[C@H]3COC(=O)N3c3ccccc3C2)cc1	i
CC(C)N1CC[C@H](CO)[C@H](NC(=O)C2CC2)C1	-12%
COCCN1CCC(N2CCN(C(=O)C3CCCC3)CC2)C1=O (stereo unspecified)	13%
COc1ccc(C(=O)N2CCCN(c3cc(-c4ccc(F)cc4)[nH]n3)CC2)c(C)c1	i
COC[C@@H]1CN(C(=O)c2ccco2)C[C@H]1c1nc(C2CC2)no1	0%
OCC1(CN2CCCC2)CCN(Cc2ccc(Cl)cc2F)CC1	i
O=C1CCN(C(=O)c2ccccc2)CCCC(C(=O)NCC2CC2)CCN1 (stereo unspecified)	23%
O=C1NCN(Cc2ccc(Cl)cc2)C12CCN(Cc1ccccn1)CC2	-15%
CCCNC(=O)N1CCCCCC1CN1CCC(OC)CC1 (stereo unspecified)	i
O=C(Nc1cnc(-c2ccc(F)cc2)nc1)c1ccco1	i
O=C(Cn1c(=O)n(Cc2nc(-c3ccccc3)no2)c(=O)c2cc3c(cc21)OCO3)Nc1ccc(Cl)cc1	10µM*
CC(=O)Nc1cccc(-c2ncc3c(n2)OCCN(Cc2ccc(F)cc2F)C3=O)c1	13µM*
Cc1noc(C)c1S(=O)(=O)N1CCCC(Cn2c(C3CC3)nc3cccnc32)C1 (stereo unspecified)	i
Cc1cccc(N2CCN(c3nc4ccccc4c4nc(-c5ccccc5)nn34)CC2)c1C	23%
CC(C)(C)NC(=O)N1CCCCCCNC(=O)[C@@H]2C[C@@H](C(=O)N3CCc4ccccc4C3)C[C@@H]21	4.5µM*
O=C(NCc1nnc2ccc(-c3ccccc3)nn12)c1ccccc1F	-14%
CCN(CC)C(=O)C[C@@H]1c2nc(NC(=O)c3cccs3)sc2C[C@@H]2[C@](C)(CO)[C@H](O)CC[C@]21C	4µM*
Cc1cccc(CNc2ccc3nnc(C)n3n2)c1	i
COc1cccc([S+](=O)([O-])N2CCC(c3nnc4n3C(C(=O)O)CC4)CC2)c1 (stereo unspecified)	14%
SMILES	Pf Dd2 growth
CCCn1cc(C2CCN(S(=O)(=O)c3c(C)c(C)cc(C)c3C)CC2)c2ccccc21	10µM*
CCN(CC)c1cc(CCC(=O)NCCc2ccccn2)ccn1	-13%
CCn1ccnc1CN(C)Cc1cn(C)nc1-c1ccc(Oc2ccccc2)cc1	-4%
COc1cc2nc(SCC(=O)Nc3ccc(F)cc3)n3nc(CCn4c(C)nc5ccccc54)nc3c2cc1OC	i
CCCCN(Cc1cccnc1)C(=O)c1cnc(-c2ccc(C)cc2)[nH]c1=O	-21%
Cn1cc(S(=O)(=O)c2ccccc2)c(=O)c2cc(F)c(N3CCOCC3)cc21	-7%
Cc1ccc2sc(N(CCCN(C)C)C(=O)c3ccco3)nc2c1C	8.9µM*
CC(=O)N1CCN(C[C@@H]2C=C(C)[C@H](Cc3nnc(-c4cccnc4)o3)C[C@H]2C(C)C)CC1	7.9µM*
CCc1cccc(NC(=O)Cn2c(N3CCOCC3)nc(COC)cc2=O)c1	i
Cc1nn2c(c1-c1ccccc1Oc1ccccc1)N(Cc1ccccc1O)CCC2	0.56µM*
COc1ccc(Cl)cc1-c1ccc2c(c1)C(=O)N1C[C@@H](NS(=O)(=O)c3ccc(F)cc3)C[C@H]1C(=O)N2	7.1µM*
COc1ccc2sc(N(Cc3cccnc3)C(=O)COc3ccccc3)nc2c1	i
CCOCc1cc(CN2CCN(c3cccc(Cl)c3)CC2)c(O)c2ncccc12	2.8µM*
O=C1CC2CCN(Cc3ccc(F)cc3)CC2CCN1 (stereo unspecified)	4%[44.1 µM]
CC(C)CCNC(=O)C1CCN(C(=O)N2CC3CC(C2)[C@H]2CCCC(=O)N2C3)CC1 (stereo partly specified)	-2%
N#Cc1cccc(NC(=O)Cn2cccc2-c2nc(-c3ccccc3)no2)c1	31%
Cc1ccc(N2CC(c3noc(-c4nccc5ccccc45)n3)CC2=O)cc1 (stereo unspecified)	i

High-throughput results from PubChem.
